The supplement of paper PMC10338343
± gives the standard deviation.

test system: EfPiwi piRISC loaded with L1MC piRNA (26 nt); assay: pre-steady-state target cleavage rate (min^-1); auxiliary factor: 500 nM Ephydatia muelleri Gtsf1; guide: L1MC piRNA 5'p-UAACUAAAUACUAUGCAAGCUGUAGG; MIWI and MILI are mouse PIWI proteins and EfPiwi is from a freshwater sponge; tags in brackets are library labels; higher = faster piRNA-guided slicing of the target
In short: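 Active affinity-purified piRISC (1 nM) loaded with one synthetic guide was mixed with a transcribed, DNA-blocked target RNA library (0.1 nM), with or without 500 nM GTSF1 partner protein, in HEPES–potassium acetate buffer at 33 °C for 0–8 or 0–960 min. Uncleaved targets were sequenced, normalised to depth and to weakly complementary targets, and pooled across three trials, with k3 capped at 0.0001 min^-1. The pre-steady-state cleavage rate was determined with a burst-and-steady-state fit.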

Sequence | pre-steady-state target cleavage rate
UCCUGCAACAGCUUGCUUAGUAUUUAGUUA | 0.0143 ± 0.0036
UCCUGGAUGUCGAUGCAUAGUACUUAGUUA | 0.00454 ± 0.0029
UCCUGGAUCAGCUUGUCAUAGUAUUUAGUUA | 0.0196 ± 0.0046
UCCUGGUUCAGCUUGCUUAGUAUUUAGUUA | 0.0145 ± 0.0054
UCCUCCUACAUCUUGCAUAGUAUUUAGUUA | 0.0662 ± 0.02
UCCUGCUACAGCUGGCAUAGUAUUUAGUUA | 0.00937 ± 0.0024
UCCUGCAACAGCUUGCAUUGUAUUUAGUUA | 0.0331 ± 0.0081
UCCUGCACAGCUUGCAUAGUAUUUAGUUA | 0.0745 ± 0.016
UCCUGGAUCAGCUAGCAUAGUAUUAAGUUA | 0.00318 ± 0.002
UCCUGGAAGAGCUUGCAUAGUAUUUAGUUA | 0.0725 ± 0.016
UCCUCCUACAGCAUGGAUAGUAUUUAGUUA | 0.096 ± 0.023
UCCUGGAACAGCAUGCAUAGUAAUUAGUUA | 0.0139 ± 0.0048
UCCUGGAUCAGCUACCAUAGUAUUUAGUUA | 0.00516 ± 0.0032
UCCUGGAACUGCUUGCAUAGUAAUUAGUUA | 0.0039 ± 0.0028
UCCUCCUACAGCUUGCAAAGUUUUUAGUUA | 0.00281 ± 0.0022
UCCUGGAUCAGCUUGCAUAGUUUUUAGUUA | 0.00592 ± 0.0018
UCCUGGUUCAGGUUGCAUAGUAUUUAGUUA | 0.0166 ± 0.0047
UCCUCCUACAGCUUGCAUUGUUUUUAGUUA | 0.00277 ± 0.0025
UCCUGGAACAGGUUGCAUAGAAUUUAGUUA | 0.00258 ± 0.0014
UCCUGCAUACAGCUUGCAUAGUAUUUAGUUA | 0.11 ± 0.032

Sequence | pre-steady-state target cleavage rate
UCCUCCUACAGCUUGCAUAGUAUAAUGUUA | 0.00388 ± 0.0022
UCCUGGUACAACUUGCAUAGUAUUUAGUUA | 0.017 ± 0.0059
UCCUGGUACAGCUCGCAUAGUAUUUAGUUA | 0.00967 ± 0.0034
UCCUGGAUGUCGAUGUAUAGUAUUUAGUUA | 0.00398 ± 0.003
UCCUGGAUGUCGAUGCAUAGUAUUUAAGUUA | 0.00522 ± 0.0045
UCCUGGAUCAGCAUGCAUUGUAUUUAGUUA | 0.00421 ± 0.0021
UCCUGCUACAGCUAGCAUUGUAUUUAGUUA | 0.00762 ± 0.0028
UCCUGCUUCAGCUUGCAUAGUAAUUAGUUA | 0.00863 ± 0.003
UCCUGGUACUGCUUGCAUAGUAAUUAGUUA | 0.114 ± 0.043
UCCUGGAUCAGUUUGCAUAGUAUUUAGUUA | 0.128 ± 0.021
UCCUGGUACAGCUUGCAUAGUACUUUAGUUA | 0.00549 ± 0.0027
UCCUCCUACAGCUUGCAUAGUAUUUAGUUUA | 0.145 ± 0.039
UCCUGGAUGUGCUUGCAUAGUACUUAGUUA | 0.00522 ± 0.0031
UCCUGGAUGAGCUUUCAUAGUAUUUAGUUA | 0.00433 ± 0.0018
UCCUGGAUGAGCUUGCAUAGUAUUUAGAUA | 0.00326 ± 0.0019
UCCUGGUUGUGCUUGCAUAGUAUUUAGUAA | 0.00401 ± 0.0038
UCCUCCUACUGCUUGCAUAGUAUAUAGUUA | 0.0123 ± 0.0054
UCCUGCUACAGCUUGGAUAGUAUAUAGUUA | 0.0128 ± 0.0037
UCCUGGAUGAGCUGGCAUAGUAUUUAGUUA | 0.0103 ± 0.0035
UCCUGCUAGAGCUUGGAUAGUAUUUAGUUA | 0.00499 ± 0.0016
